RGS16-Gao = modulates binding between human RGS16 and Galphao; bead-based flow cytometry RGS16-Galphao binding, fluorescence; actives lie on both sides; actives 0.38% (n = 220,000); binding response (% of control), % at 10 µM; O15492+P09471; call rule not given here;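 further: Galphao activated by GDP with aluminum fluoride before binding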
Target sequence (O15492 whole entry, looked up): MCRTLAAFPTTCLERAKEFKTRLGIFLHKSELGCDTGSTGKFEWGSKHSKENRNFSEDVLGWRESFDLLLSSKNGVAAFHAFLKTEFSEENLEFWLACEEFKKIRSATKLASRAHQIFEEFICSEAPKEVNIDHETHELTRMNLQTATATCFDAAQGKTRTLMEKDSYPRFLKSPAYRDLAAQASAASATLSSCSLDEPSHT
Target sequence (P09471 whole entry, looked up): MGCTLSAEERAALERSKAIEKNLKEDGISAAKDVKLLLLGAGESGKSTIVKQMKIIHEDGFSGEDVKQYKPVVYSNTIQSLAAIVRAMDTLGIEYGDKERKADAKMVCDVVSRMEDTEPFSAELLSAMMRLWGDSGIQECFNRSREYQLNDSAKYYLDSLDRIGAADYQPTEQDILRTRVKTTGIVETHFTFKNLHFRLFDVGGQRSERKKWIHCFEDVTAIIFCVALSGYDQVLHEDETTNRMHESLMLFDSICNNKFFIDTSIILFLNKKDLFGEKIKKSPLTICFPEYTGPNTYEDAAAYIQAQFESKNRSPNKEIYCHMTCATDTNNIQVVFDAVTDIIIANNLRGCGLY
RGS7-Gao reg = human RGS7-Galphao interaction regulation. binding response (% of control), % at 10 µM. Multiplexed bead flow cytometry, RGS7-Galphao binding; actives lie on both sides. AID 1439. actives 0.35% (n = 220,000); in the data active means binding response below about 49% or above about 150%; inconclusive means no clear call, values can overlap the other calls; inactive means in between;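 further: fluorescent Galphao held in activated GDP-AlF4 state binding bead-coupled RGS7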
Target sequence (P09471 whole entry, looked up): as above
GSH bead fluor = compound fluoresces at 488/530 nm on GSH beads; GSH beads flow cytometry, compound fluorescence 488/530 nm; hits give high values; fluorescence (KMESF) at 10 µM; actives 0.25% (n = 190,000); in the data active means fluorescence above about 89;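 further: glutathione beads carrying GST-tagged Bcl family fusion proteins plus one bare bead set; values are compound well signal with DMSO vehicle wells as background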
Avidin fluor = compound fluoresces at 488/530 nm on avidin beads; fluorescence (KMESF) at 10 µM; actives 0.38% (n = 220,000); compound fluorescence 488/530 nm, flow cytometry; hits give high values; in the data active means fluorescence above about 47
RGS8-Gao reg = modulates binding of RGS8 to human Galphao | P09471 | multiplexed bead flow cytometry; actives lie on both sides | response (percent of control binding), % at 10 µM | actives 0.34% (n = 220,000) | AID 1423; in the data active means response below about 60% or above about 140%; inactive means in between;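 further: Galphao activated as the GDP aluminium fluoride complex binding bead-coupled RGS8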
RGS4-Gao reg = human RGS4-Galphao interaction regulation. binding response (% of control), % at 10 µM. P09471. actives 0.33% (n = 220,000). AID 1415. Multiplexed bead flow cytometry, RGS4-Galphao binding; actives lie on both sides; in the data active means binding response below about 49% or above about 150%; inactive means in between;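 further: fluorescent Galphao activated with aluminum fluoride binding bead-coupled RGS4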
Avidin counter = counter-screen: compounds disrupting biotin binding to avidin beads. shares compounds with RGS16-Gao. 1,700 tested, under 10 active. inhibition, % at 10 µM. AID 1783. streptavidin beads, fluorescein-biotin binding, flow cytometry;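 active means inhibition above 50%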;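 further: median green fluorescence of gated singlet beads compared with DMSO control wells; 0% = DMSO wells and 100% = complete loss of bead fluorescence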
RGS8-Gao confirm = confirmation of regulators of human RGS8-Galphao interaction; shares compounds with RGS16-Gao; bead-based flow cytometry RGS8-Galphao binding, fluorescence; actives lie on both sides; binding response (% of control), % at 10 µM; actives 3% (n = 1,700); in the data active means binding response below about 72% or above about 130%; inactive means in between;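 further: Galphao activated as GDP AlF4 complex before binding bead RGS8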
RGS7-Gao single = RGS7-Galphao interaction regulation, single point confirmation. shares compounds with RGS16-Gao. bead-based flow cytometry RGS7-Galphao binding; actives lie on both sides. response (percent of control binding), % at 10 µM. actives 7.8% (n = 1,700); in the data active means response below about 75% or above about 130%; inactive means in between;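 further: fluorescent Galphao activated with GDP and aluminum fluoride binding bead-coupled RGS7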
RGS16-Gao single = confirmation of regulators of human RGS16-Galphao interaction; shares compounds with RGS16-Gao; response (% of control binding), % at 10 µM; AID 1838; bead-based flow cytometry, RGS16-Galphao binding; actives lie on both sides; actives 4% (n = 1,700); in the data active means response below about 74% or above about 130%; inactive means in between;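 further: Galphao activated as the GDP aluminium fluoride complex binding bead-coupled RGS16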
RGS4-Gao single = confirmation of regulators of human RGS4-Galphao interaction; shares compounds with RGS16-Gao; RGS4-Galphao binding, multiplexed bead flow cytometry; actives lie on both sides; binding response (% of control), % at 10 µM; actives 4% (n = 1,700); AID 1840; in the data active means binding response below about 74% or above about 130%; inactive means in between
RGS19-Gao single = RGS19-Galphao interaction regulation, single point confirmation; shares compounds with RGS16-Gao; bead-based flow cytometry RGS19-Galphao binding; actives lie on both sides; response (percent of control binding), % at 10 µM; actives 5% (n = 1,700); in the data active means response below about 50% or above about 160%; inactive means in between;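 further: 100% = no compound control and 0% = blank background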
Starred values were filed as active, the others as inactive; ? = inconclusive; · = not tested or not shown; [ ] = remark or other dose. The list is not random: actives were taken first. Their share in the collection is about 1.2%.

SMILES	RGS16-Gao	RGS7-Gao reg	GSH bead fluor	Avidin fluor	RGS8-Gao reg	RGS4-Gao reg	others
Brc1ccc(CN2CCNCC2)s1	101	100	269*	8	99	100
CN(C)P(=NC(=S)c1cccn1C)(N(C)C)N(C)C	107	116	27	58*	101	107
O=C1NC(=O)C2(Cc3ccccc3N3CCCC32)C(=O)N1c1ccccc1 (configuration not stated)	100	111	23	54*	99	99
COc1ccc(C(=O)C23CN4CN(CN(C4)C2)C3)cc1	113	116	10	51*	104	102
O=c1c2ccccc2[nH]c(=S)n1-c1ccc2c(c1)OCCO2	96	?	·	7	99	98
O=c1[nH]c(O)c(N=Nc2ccc(S(=O)(=O)N3CCOCC3)cc2)c(=O)[nH]1	97	97	8	8	97	98
O=C1CN=C(c2ccccc2)c2cc(Br)ccc2N1Cc1cc(=O)n2ccccc2n1	111	107	184*	23	104	106
O=c1[nH]c(=O)n(CCC2=CCCCC2)c(O)c1C=Nc1cccc(F)c1	97	113	12	57*	102	100
C1=C(c2c[nH]c3ccccc23)CCNC1	133	151*[activator]	24	14	107	167*[activator]	Avidin counter=2;RGS8-Gao confirm=99;RGS7-Gao single=135*[activator];RGS16-Gao single=103;RGS4-Gao single=110;RGS19-Gao single=117
c1ccc(-c2[nH]c[n+](CC3CO3)c2-c2ccccc2)cc1 (configuration not stated)	99	102	65	12	103	101
Cc1ccc2c(c1)CC1(CN2C)C(=O)NC(=O)N(CCc2ccccc2)C1=O (configuration not stated)	101	100	17	6	101	104
O=C1NC(=O)N(CCNc2ncc(C(F)(F)F)cc2Cl)C(=O)C1Cc1ccc(Cl)cc1 (configuration not stated)	109	98	11	22	103	101
COc1ccc(C2=CC(c3ccc(OC)c(OC)c3)c3c(c4ccccc4oc3=O)O2)cc1OC (configuration not stated)	101	?	·	10	99	104
CCC(=NCCN1CCOCC1)c1c(O)n(-c2ccccc2C)c(=O)[nH]c1=O	150	106	26	11	110	105
Cc1ccc(NP(=O)(Oc2ccccc2F)Oc2ccccc2F)cc1	98	107	20	48*	97	98
CN(C)C(=O)O/N=C(\N)COc1ccc(C(C)(C)C)cc1	108	?	·	7	103	103
O=P1(Nc2ccc(F)cc2)COc2ccccc2OC1	110	107	65	6	104	107
O=c1c2ccccc2nc(-c2ccco2)n1-c1ccccc1	113	109	125*	12	106	118
CCCCCn1c(=O)c(C(=O)Nc2nc(CC(=O)OCC)cs2)c(O)c2ccccc21	103	102	96*	22	103	101
Cc1ccc2c(c1)CC1(CN2C)C(=O)NC(=O)N(c2ccc(C)c(C)c2)C1=O (configuration not stated)	143	109	256*	6	118	113
O=c1[nH]c(=O)n(C2CCCCC2)c(O)c1C1NCCc2ccccc21 (configuration not stated)	100	102	261*	6	103	106
C=CCn1c(O)c(C(CC)=NCCc2ccccc2)c(=O)[nH]c1=O	98	98	56	8	98	99
CCCCCCNC(=O)N[C@H](Cc1ccc(O)cc1)C(=O)NCCC[C@H]1CN2C(=NC[C@H]2CCC)N1CC1CCC1	74	?	·	9	80	97
Cc1n[nH]c(C)c1CCN	105	102	16	59*	102	104
N=c1n(CCO)c2ccccc2n1Cc1ccccc1	121	103	11	18	103	104
SMILES	RGS16-Gao	RGS7-Gao reg	GSH bead fluor	Avidin fluor	RGS8-Gao reg	RGS4-Gao reg	others
COc1cc(NC(=O)CN2C3CCC2CC(O)(c2cccnc2)C3)cc(OC)c1 (configuration not stated)	100	113	11	49*	100	104
Cc1cc(OCCN2CC2)c2ccccc2n1	102	?	·	7	102	103
O=c1[nH]c(=S)[nH]c(O)c1N=Nc1ccc(S(=O)(=O)N2CCOCC2)cc1	-19*	?	·	-4	0.7*	-36*	Avidin counter=-1;RGS8-Gao confirm=99;RGS7-Gao single=98;RGS16-Gao single=99;RGS4-Gao single=99;RGS19-Gao single=89
O=C1NC(=O)C2(Cc3ccccc3N3CCCC32)C(=O)N1 (configuration not stated)	87	100	32	8	95	101
CC(=NCCN1CCOCC1)c1c(O)n(-c2ccccc2C)c(=O)[nH]c1=O	3.0*	9.2*	12	·	28*	-2.9*
CC1(CCl)CN1S(=O)(=O)c1ccccc1 (configuration not stated)	95	?	·	5	100	87
CCC(=NCCc1ccccc1)c1c(O)n(C)c(=O)n(C)c1=O	101	?	·	7	102	102
CCc1c(C)nc(N)nc1N1N=C1SC(C(C)=O)C(C)=O	100	103	16	11	102	101
O=c1[nH]c(=S)n(Cc2ccco2)c(O)c1C=NCc1cccs1	·	·	40	·	·	·	Avidin counter=-1;RGS8-Gao confirm=87;RGS7-Gao single=53*;RGS16-Gao single=74*;RGS4-Gao single=66*;RGS19-Gao single=47*
C=C1C2C[C@H](O)C(C)(C)[C@@]2(O)[C@H](O)C[C@]23C[C@@](C)(O)[C@H](CC[C@H]12)[C@H]3OC(C)=O (some centres not stated)	159	105	18	7	117	105

Source: PubChem (NMMLSC)
